± gives the standard deviation.
tested on: MILI (PIWIL2) piRISC loaded with piRNA #1 (26 nt); assay: pre-steady-state target cleavage rate (min^-1); guide: piRNA #1 5'p-UGAGGUAGUAGGUUGUAUAGUAUCCA; MIWI and MILI are mouse PIWI proteins and EfPiwi is from a freshwater sponge; tags in brackets are library labels; higher = faster piRNA-guided slicing of the target; conditions: auxiliary factor: 500 nM mouse GTSF1
Summary of the method: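 Reactions were run for 0–8 or 0–960 min at 33 °C in HEPES–potassium acetate buffer, combining 1 nM active affinity-purified piRISC with one synthetic guide, […] transcribed, DNA-blocked target RNA library and, in some cases, 500 nM GTSF1 partner protein. Sequencing of uncleaved targets followed, with normalisation to depth and to weakly complementary targets. Three trials were pooled, k3 was capped at 0.0001 min^-1, and the pre-steady-state cleavage rate was taken from a burst-and-steady-state fit.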
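Also: 1 nM active piRISC with 0.1 nM target library at 33 °C single turnover.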

Going from GGAGACCUAACUAUUCAACCUACUACGUCA to GGAGACGAUACUAAACAACCUACUACCACA, the “pre-steady-state target cleavage rate” value rises from 0.0338 ± 0.011 to 0.214 ± 0.019.

Going from GGAGAGGAUACUAUACUACCUACUACCACA to GGAGACCUAUUUAUACAACCUACUACCUCA, the “pre-steady-state target cleavage rate” value falls from 0.171 ± 0.016 to 0.0657 ± 0.02.

Compared with GGAGACCUUACUAUACAACCUACUACUCUCA, GGAGACCUAACUGUACAACCUACUACCUCA is lower in “pre-steady-state target cleavage rate” value: 0.242 ± 0.025 for the first, 0.0814 ± 0.024 for the second.

Compared with GGAGACGAUACAUAACAACCUACUACCUCA, GGAGACCUAUCUAUACAUCCUUCUACCUCA is lower in “pre-steady-state target cleavage rate” value: 0.114 ± 0.013 for the first, 0.0137 ± 0.0039 for the second.

Going from GGAGUGCAUACUAAACAACCUACUACCUCA to GGAGACCUUACUAUACAACCUACUACUCA, the “pre-steady-state target cleavage rate” value rises from 0.147 ± 0.011 to 0.216 ± 0.025.

Going from GGAGACCUAUCUAUACAACCUAUCUACCUCA to GGAGAGGAUACUAUAGUUCCUACUACCUCA, the “pre-steady-state target cleavage rate” value rises from 0.0483 ± 0.0065 to 0.18 ± 0.015.

First: GGAGACCUUACUAUACAACCUACAACCACA
Second: GGAGACCUAUGAUUACAUGCUACUACCUCA
The “pre-steady-state target cleavage rate” value of the first is higher: 0.0494 ± 0.013 for the first, 0.00366 ± 0.0034 for the second.

GGAGUGGAUACUAUUCAACCUACUUCCUCA and GGAGACCUAUGAUUACAAGGUACUACCUCA are within error of each other in “pre-steady-state target cleavage rate” value: 0.00253 ± 0.002 for the first, 0.0041 ± 0.0031 for the second.

Going from GGAGACGAUACUAAUCAACCUACUACCUCA to GGAGACCUAAGUAUAGAACCUACUACCUCA, the “pre-steady-state target cleavage rate” value falls from 0.182 ± 0.015 to 0.0747 ± 0.013.

First: GGAGUGGAUAGUAUACUACCUACUACCUCA
Second: GGAGACCUAUGAUAACAACCUACUACCUCC [g2:g16:cont:t1C]
The “pre-steady-state target cleavage rate” value of the first is higher: 0.113 ± 0.0097 for the first, 0.00493 ± 0.0021 for the second.

Compared with GGAGACCUUACUAUACAACCUACCUACCUCA, GGAGACCUAUCUAGACAACCUACUACCUCA is lower in “pre-steady-state target cleavage rate” value: 0.148 ± 0.015 for the first, 0.103 ± 0.016 for the second.

Going from GGAGACCUUACUAUACAACGAACUACCUCA to GGAGACCUUACUUUUCAACCUACUACCUCA, the “pre-steady-state target cleavage rate” value rises from 0.00385 ± 0.0021 to 0.0874 ± 0.01.

Going from GGAGACCUAUGAUUACAUCCUACUACCUGA to GGAGACCUAACUAUUCAACCUACUAGCUCA, the “pre-steady-state target cleavage rate” value rises from 0.0052 ± 0.0025 to 0.089 ± 0.024.

Going from GGAGACCUAUGUUUACAACCUAGUACCUCA to GGAGACCUAUGUAUCAACCUACUACCUCA, the “pre-steady-state target cleavage rate” value rises from 0.00404 ± 0.0027 to 0.00951 ± 0.0023.

First: GGAGACGGUACUAUACAACCUACUACCUCA
Second: GGAGACCUAUGAUAACAACCCACUACCUCA
The “pre-steady-state target cleavage rate” value of the first is higher: 0.187 ± 0.016 for the first, 0.00347 ± 0.0029 for the second.

First: GGAGACCAUACUAAACAACGUACUACCUCA
Second: GGAGACCUAUGUUUACAACCUACUAGCUCA
The “pre-steady-state target cleavage rate” value of the first is higher: 0.0192 ± 0.003 for the first, 0.00692 ± 0.0034 for the second.

Compared with GGAGACCUAUCUAUACAACCUACUUCCACA, “GGAGACCUAUGAUAUGUACCUACUUGGAGA [g7:g13:cont:t1A]” is lower in “pre-steady-state target cleavage rate” value: 0.0447 ± 0.011 for the first, under 0.0001 for the second.

Going from GGAGACCUAUCUAUACAUCCUACUACCACA to GGAGACCUAUGUAAACAUCCUACUACCUCA, the “pre-steady-state target cleavage rate” value falls from 0.209 ± 0.025 to 0.0128 ± 0.0025.

First: GGAGACCUAUGAUAACAACCUACUGACCUCA
Second: GGAGACCUAUGUAUACAAUCUACUACCUCA
The “pre-steady-state target cleavage rate” value of the first is lower: 0.00368 ± 0.0025 for the first, 0.0642 ± 0.011 for the second.

First: GGAGACCUAUCUAAACAACCUACUACCACA
Second: GGAGACCUAUAUAUACAACCUACUACCUCA
The “pre-steady-state target cleavage rate” value of the first is higher: 0.0926 ± 0.013 for the first, 0.0406 ± 0.0075 for the second.

From the supplement of paper PMC10338343
